Laboratory results published in the supplement of paper PMC10849652.
Of roughly 7,900 targets only a part is listed; those with a hit were picked by preference. About 0.6% of all pairs of compound and target were hits. Unmarked numbers belong to inactive results.

Legend:
Experiment in all cases: log2 fold change, soluble protein after heating vs DMSO (PISA); higher = thermal stabilisation; K562 cells, 10 uM, 30 min; active = over 0.2 and 3.5 SD of the protein, either way, in both replicates (recomputed)
IRAK-1-4 Inhibitor I = compound: C1COCCN1CCN2C3=CC=CC=C3N=C2NC(=O)C4=CC(=CC=C4)[N+](=O)[O-] [IRAK-1-4 Inhibitor I]
In short: (§1)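 Soluble protein was quantified by TMTpro 16plex LC-MS/MS after channel sums were equalised. It was obtained as the supernatant after 21,000xg for 90 min from pooled aliquots of K562 cells (2×10^6 cells/mL, 10 μM compound, 30 min) heated for 3 min across 48°C-58°C and extracted in PBS with 0.5% NP-40 at 4°C. Thermal stability values are relative to control samples and come from duplicates. They are given as log2 fold changes.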

ibrutinib = compound: C=CC(=O)N1CCC[C@@H](n2nc(-c3ccc(Oc4ccccc4)cc3)c3c(N)ncnc32)C1 [ibrutinib]
In short: as §1

[1] = compound: CC(=O)c1cnc2ccc(-c3cc(Cl)c(O)c(Cl)c3)nc2c1N[C@H]1CC[C@H](CN(C)C)CC1
In short: as §1

ralimetinib = compound: CC(C)(C)Cn1c(N)nc2ccc(-c3[nH]c(C(C)(C)C)nc3-c3ccc(F)cc3)nc21 [ralimetinib]
In short: as §1

[2] = compound: CC(C)(O)CC(=O)NCCn1ccc2ncnc(Nc3ccc(Oc4cccc(C(F)(F)F)c4)c(Cl)c3)c21
In short: as §1

[3] = compound: CC(C)C1=C2N=C(C=C(N2N=C1)NCC3=CC=CC=C3)NCCCCCCN
In short: as §1

[4] = compound: CC(C)C[C@@H](C=O)NC(=O)[C@H](CC(C)C)NC(=O)[C@H](CC(C)C)NC(=O)OCc1ccccc1
In short: as §1

pinometostat = compound: CC(C)N(C[C@H]1O[C@@H](n2cnc3c(N)ncnc32)[C@H](O)[C@@H]1O)[C@H]1C[C@@H](CCc2nc3cc(C(C)(C)C)ccc3[nH]2)C1 [pinometostat]
In short: as §1

[5] = compound: CC1=C(C(CC(=O)N1)C2=CC=C(C=C2)C(F)(F)F)C(=O)NC3=C(C=C4C(=C3)C=NN4)F
In short: as §1

[6] = compound: CC1=C(C2=C(C=C1)C(=O)C3=CC=CC=C3N2CCCN)C
In short: as §1

[7] = compound: CC1=C(C=C(C=C1)NC(=O)C2=CC(=CC=C2)N(C)C)NC(=O)C3=CC=C(C=C3)O
In short: as §1

[8] = compound: CC1=NC(=CC=C1)C2=C(N=C(N2)C(C)(C)C)C3=CC4=NC=CN=C4C=C3
In short: as §1

Nexturastat A = compound: CCCCN(Cc1ccc(C(=O)NO)cc1)C(=O)Nc1ccccc1 [Nexturastat A]
In short: as §1

vemurafenib = compound: CCCS(=O)(=O)Nc1ccc(F)c(C(=O)c2c[nH]c3ncc(-c4ccc(Cl)cc4)cc23)c1F [vemurafenib]
In short: as §1

[9] = compound: CCCc1cc(C)[nH]c(=O)c1CNC(=O)c1cc(-c2ccnc(N3CCN(C)CC3)c2)cc2c1cnn2C(C)C
In short: as §1

givinostat = compound: CCN(CC)Cc1ccc2cc(COC(=O)Nc3ccc(C(=O)NO)cc3)ccc2c1 [givinostat]
In short: as §1

barasertib = compound: CCN(CCCOc1ccc2c(Nc3cc(CC(=O)Nc4cccc(F)c4)[nH]n3)ncnc2c1)CCOP(=O)(O)O [barasertib]
In short: as §1

[10] = compound: CC1=C(C=C(C=C1)NC(=O)C2=CC(=CC=C2)C(C)(C)C#N)NC3=CC4=C(C=C3)N=CN(C4=O)C
In short: as §1

[11] = compound: CC1=CC=C(C=C1)SC2=C3C=C(SC3=CN=C2)C(=O)N
In short: as §1

[12] = compound: CCCS(=O)(=O)Nc1ccc(F)c(C(=O)c2c[nH]c3ncc(Cl)cc23)c1F
In short: as §1

Sequence of UniProt Q9BWG4 (Q9BWG4 whole entry, looked up): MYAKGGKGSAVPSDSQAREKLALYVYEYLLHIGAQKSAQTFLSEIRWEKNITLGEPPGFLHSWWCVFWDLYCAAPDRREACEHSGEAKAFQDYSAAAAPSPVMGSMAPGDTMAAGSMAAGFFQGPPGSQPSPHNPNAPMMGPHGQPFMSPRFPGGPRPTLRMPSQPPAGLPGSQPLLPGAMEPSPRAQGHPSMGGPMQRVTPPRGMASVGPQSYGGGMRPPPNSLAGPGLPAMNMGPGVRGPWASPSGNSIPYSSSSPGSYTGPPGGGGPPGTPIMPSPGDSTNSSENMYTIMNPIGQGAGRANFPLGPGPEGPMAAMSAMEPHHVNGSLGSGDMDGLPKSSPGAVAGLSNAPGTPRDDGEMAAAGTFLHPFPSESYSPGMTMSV
Sequence of UniProt P04183 (P04183 whole entry, looked up): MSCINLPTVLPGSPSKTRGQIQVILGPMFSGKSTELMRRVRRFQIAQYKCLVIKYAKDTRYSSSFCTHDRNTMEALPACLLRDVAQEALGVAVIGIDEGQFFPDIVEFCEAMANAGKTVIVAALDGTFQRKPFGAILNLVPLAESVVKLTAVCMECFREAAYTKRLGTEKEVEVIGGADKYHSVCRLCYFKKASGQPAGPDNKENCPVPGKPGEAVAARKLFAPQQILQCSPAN
Sequence of UniProt Q16629 (Q16629 whole entry, looked up): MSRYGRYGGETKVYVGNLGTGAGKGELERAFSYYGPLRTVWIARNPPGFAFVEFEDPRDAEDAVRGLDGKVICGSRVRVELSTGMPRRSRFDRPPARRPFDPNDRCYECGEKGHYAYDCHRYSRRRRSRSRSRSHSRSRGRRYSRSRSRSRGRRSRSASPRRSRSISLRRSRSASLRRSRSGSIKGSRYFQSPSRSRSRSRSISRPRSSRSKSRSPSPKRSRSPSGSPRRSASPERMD
Sequence of UniProt Q08945 (Q08945 whole entry, looked up): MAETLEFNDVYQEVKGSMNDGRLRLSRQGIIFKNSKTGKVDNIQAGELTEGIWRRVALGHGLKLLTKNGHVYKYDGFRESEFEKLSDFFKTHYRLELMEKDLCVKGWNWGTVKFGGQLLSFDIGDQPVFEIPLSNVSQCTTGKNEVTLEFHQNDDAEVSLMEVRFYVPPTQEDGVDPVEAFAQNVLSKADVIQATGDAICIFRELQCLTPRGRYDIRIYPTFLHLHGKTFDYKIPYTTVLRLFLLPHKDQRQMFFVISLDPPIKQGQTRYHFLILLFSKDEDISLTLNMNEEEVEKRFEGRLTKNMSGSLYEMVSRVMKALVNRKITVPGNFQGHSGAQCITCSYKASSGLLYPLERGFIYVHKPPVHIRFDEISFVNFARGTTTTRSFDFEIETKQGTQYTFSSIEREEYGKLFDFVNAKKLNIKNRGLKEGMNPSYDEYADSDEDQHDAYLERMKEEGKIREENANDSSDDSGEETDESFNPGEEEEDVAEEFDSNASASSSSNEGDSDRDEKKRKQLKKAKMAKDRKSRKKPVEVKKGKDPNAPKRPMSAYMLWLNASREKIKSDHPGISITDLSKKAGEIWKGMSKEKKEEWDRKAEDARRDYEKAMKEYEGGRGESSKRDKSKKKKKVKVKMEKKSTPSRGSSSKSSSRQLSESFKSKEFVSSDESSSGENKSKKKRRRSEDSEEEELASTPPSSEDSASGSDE
Sequence of UniProt Q8WUH2 (Q8WUH2 whole entry, looked up): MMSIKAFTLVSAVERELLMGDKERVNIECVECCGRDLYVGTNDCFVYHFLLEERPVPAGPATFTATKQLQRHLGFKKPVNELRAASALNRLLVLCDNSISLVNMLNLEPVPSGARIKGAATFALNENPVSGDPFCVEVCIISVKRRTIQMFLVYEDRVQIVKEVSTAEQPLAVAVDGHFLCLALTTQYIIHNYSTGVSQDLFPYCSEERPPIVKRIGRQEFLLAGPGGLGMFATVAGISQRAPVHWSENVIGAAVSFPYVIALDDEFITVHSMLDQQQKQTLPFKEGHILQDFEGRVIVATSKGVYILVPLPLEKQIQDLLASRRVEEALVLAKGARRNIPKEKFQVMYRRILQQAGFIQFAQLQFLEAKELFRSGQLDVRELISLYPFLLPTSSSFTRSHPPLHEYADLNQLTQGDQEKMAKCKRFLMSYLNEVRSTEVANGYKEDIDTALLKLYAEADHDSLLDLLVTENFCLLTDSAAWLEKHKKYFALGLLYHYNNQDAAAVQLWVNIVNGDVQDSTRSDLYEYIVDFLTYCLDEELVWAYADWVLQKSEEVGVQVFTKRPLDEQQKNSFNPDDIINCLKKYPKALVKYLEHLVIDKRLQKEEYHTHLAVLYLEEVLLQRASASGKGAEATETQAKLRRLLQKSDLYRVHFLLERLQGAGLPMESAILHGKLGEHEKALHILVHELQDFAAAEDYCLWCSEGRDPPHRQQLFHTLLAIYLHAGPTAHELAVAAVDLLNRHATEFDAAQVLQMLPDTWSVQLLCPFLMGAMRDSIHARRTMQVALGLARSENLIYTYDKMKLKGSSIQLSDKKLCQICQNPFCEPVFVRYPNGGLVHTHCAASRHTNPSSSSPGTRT
Sequence of UniProt Q9BYN0 (Q9BYN0 whole entry, looked up): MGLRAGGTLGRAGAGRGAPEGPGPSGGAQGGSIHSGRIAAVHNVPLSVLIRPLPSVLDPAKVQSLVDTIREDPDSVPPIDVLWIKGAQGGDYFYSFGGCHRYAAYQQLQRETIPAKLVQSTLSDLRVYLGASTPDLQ
Sequence of UniProt P35270 (P35270 whole entry, looked up): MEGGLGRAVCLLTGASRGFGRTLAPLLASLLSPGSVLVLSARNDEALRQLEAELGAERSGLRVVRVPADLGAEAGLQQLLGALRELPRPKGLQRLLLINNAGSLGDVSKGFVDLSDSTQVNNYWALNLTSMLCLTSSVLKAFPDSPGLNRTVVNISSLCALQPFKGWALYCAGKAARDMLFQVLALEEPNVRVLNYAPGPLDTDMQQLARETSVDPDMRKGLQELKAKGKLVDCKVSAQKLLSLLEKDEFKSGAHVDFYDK
Sequence of UniProt Q9Y2H1 (Q9Y2H1 whole entry, looked up): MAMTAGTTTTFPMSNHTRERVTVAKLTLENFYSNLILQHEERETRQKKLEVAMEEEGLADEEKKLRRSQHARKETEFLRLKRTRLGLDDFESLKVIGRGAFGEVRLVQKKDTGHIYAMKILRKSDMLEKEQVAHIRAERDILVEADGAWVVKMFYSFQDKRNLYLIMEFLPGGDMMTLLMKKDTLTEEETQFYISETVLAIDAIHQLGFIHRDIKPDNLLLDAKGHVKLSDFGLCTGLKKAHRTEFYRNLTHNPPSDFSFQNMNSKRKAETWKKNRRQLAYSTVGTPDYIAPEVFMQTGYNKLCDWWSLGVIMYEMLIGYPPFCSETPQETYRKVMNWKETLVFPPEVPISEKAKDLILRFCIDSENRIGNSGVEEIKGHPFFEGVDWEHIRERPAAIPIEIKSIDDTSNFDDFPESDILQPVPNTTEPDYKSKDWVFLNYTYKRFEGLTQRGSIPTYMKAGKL
Sequence of UniProt P35711 (P35711 whole entry, looked up): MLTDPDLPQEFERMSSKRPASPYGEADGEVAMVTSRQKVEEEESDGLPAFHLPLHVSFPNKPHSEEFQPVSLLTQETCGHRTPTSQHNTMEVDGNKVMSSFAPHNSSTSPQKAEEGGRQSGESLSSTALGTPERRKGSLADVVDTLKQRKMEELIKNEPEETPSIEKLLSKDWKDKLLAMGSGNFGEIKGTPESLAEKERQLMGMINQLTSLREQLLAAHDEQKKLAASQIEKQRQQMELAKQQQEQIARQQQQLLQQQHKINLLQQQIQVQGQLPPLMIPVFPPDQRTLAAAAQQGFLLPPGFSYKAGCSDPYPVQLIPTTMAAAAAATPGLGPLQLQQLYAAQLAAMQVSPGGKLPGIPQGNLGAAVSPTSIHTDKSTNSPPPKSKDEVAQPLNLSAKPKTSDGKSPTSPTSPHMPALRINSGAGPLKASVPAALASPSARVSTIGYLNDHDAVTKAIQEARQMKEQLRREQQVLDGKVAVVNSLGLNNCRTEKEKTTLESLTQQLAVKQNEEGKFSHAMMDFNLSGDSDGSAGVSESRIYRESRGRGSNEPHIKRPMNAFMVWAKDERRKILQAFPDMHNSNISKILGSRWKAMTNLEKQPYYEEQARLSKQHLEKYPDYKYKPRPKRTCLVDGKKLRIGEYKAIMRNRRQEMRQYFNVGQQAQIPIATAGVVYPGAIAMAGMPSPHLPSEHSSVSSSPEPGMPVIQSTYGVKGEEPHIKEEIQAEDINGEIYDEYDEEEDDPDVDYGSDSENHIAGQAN
Sequence of UniProt Q13242 (Q13242 whole entry, looked up): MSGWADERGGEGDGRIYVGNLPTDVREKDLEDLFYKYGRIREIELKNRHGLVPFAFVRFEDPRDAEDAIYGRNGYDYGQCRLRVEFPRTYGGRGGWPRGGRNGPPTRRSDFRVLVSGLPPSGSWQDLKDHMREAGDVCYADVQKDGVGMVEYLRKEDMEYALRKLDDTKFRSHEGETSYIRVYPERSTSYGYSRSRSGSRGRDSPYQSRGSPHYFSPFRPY
Sequence of UniProt Q9UNL2 (Q9UNL2 whole entry, looked up): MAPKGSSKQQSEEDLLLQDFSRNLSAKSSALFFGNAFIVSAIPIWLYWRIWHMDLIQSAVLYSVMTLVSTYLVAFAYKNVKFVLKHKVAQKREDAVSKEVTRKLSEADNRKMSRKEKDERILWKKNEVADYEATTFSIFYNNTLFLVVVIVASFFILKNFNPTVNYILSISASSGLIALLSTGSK
Sequence of UniProt O43615 (O43615 whole entry, looked up): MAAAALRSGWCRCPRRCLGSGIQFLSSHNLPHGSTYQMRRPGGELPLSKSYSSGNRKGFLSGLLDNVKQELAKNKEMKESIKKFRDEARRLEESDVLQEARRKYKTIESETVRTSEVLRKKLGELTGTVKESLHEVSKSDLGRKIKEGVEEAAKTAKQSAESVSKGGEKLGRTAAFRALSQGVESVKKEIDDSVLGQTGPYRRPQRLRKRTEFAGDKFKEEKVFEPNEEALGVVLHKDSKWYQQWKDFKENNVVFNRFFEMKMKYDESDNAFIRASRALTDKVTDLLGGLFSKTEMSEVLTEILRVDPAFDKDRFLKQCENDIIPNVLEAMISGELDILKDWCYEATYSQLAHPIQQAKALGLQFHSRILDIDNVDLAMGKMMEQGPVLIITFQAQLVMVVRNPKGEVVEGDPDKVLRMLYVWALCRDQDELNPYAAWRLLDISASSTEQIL

Row | Target | log2 fold change (IRAK-1-4 Inhibitor I) | log2 fold change (ibrutinib) | log2 fold change [1] | log2 fold change (ralimetinib) | log2 fold change [2] | log2 fold change [3] | log2 fold change [4] | log2 fold change (pinometostat) | log2 fold change [5] | log2 fold change [6] | log2 fold change [7] | log2 fold change [8] | log2 fold change (Nexturastat A) | log2 fold change (vemurafenib) | log2 fold change [9] | log2 fold change (givinostat) | log2 fold change (barasertib) | log2 fold change [10] | log2 fold change [11] | log2 fold change [12]
1 | SPIRE1 (UniProt Q08AE8) | -0.065 | 0.032 | 0 | 0.008 | 0.073 | 0.181 | 0.09 | -0.006 | -0.036 | 0.029 | 0.013 | -0.025 | 0.31 | -0.011 | -0.062 | 0.185 | -0.014 | – | – | –
2 | STK26 (UniProt Q9P289) | 0.03 | -0.272 (active) | -0.344 (active) | -0.022 | -0.081 | -0.071 | 0.03 | -0.019 | 0.022 | -0.07 | -0.037 | 0.015 | 0.044 | -0.04 | 0.014 | 0.086 | 0.08 | -0.083 | 0.068 | -0.03
3 | SOX5 (UniProt P35711) | 0.067 | 0.115 | -0.028 | 0.037 | – | -0.086 | 0.368 | -0.088 | -0.051 | -0.081 | 0.004 | 0.02 | – | -0.05 | 0.042 | 0.013 | -0.119 | -0.125 | -0.144 | -0.063
4 | SSR3 isoform 2 (UniProt Q9UNL2) | 0.158 | 0.029 | 0.132 | 0.06 | 0.031 | 0.01 | -0.049 | -0.134 | 0.036 | -0.022 | 0.123 | 0.022 | -0.103 | 0.11 | -0.075 | -0.042 | 0.017 | -0.032 | -0.014 | -0.011
5 | SYNE1 (UniProt Q8NF91) | 0.062 | -0.015 | -0.398 | 0.127 | -0.212 | 0.097 | 0.064 | 0.002 | -0.031 | 0.075 | -0.051 | -0.17 | 0.612 (active) | -0.045 | -0.044 | 0.199 | 0.047 | -0.126 | – | –
6 | TIMM44 (UniProt O43615) | 0.066 | -0.061 | -0.065 | -0.039 | -0.171 | -0.399 (active) | 0.006 | -0.004 | 0.028 | 0.022 | -0.028 | 0.074 | -0.052 | -0.002 | -0.096 | -0.013 | 0.055 | 0.048 | 0.091 | 0.12
7 | SSRP1 (UniProt Q08945) | -0.044 | -0.037 | -0.138 | -0.022 | -0.008 | -0.119 | 0 | -0.036 | -0.02 | -0.554 (active) | -0.049 | 0.091 | -0.069 | 0.051 | 0.015 | 0.033 | 0.059 | -0.072 | 0.018 | 0.062
8 | SRSF9 (UniProt Q13242) | -0.094 | 0.106 | -0.13 | 0.199 | 0.219 | 0.019 | 0.171 | 0.29 | -0.011 | – | 0.015 | -0.082 | 0.37 | -0.116 | 0.075 | 0.151 | -0.082 | -0.044 | -0.083 | 0.076
9 | SRSF7 (UniProt Q16629) | -0.112 | 0.128 | -0.288 | 0.098 | 0.24 | 0.032 | 0.084 | 0.128 | 0.053 | -0.266 | 0.025 | -0.112 | 0.193 | -0.043 | 0.114 | 0.059 | -0.105 | 0 | -0.115 | -0.088
10 | SRXN1 (UniProt Q9BYN0) | -0.291 | -0.013 | 0.12 | -0.134 | -0.201 | – | -0.024 | 0.187 | 0.045 | -0.026 | 0.01 | 0.089 | -0.036 | 0.142 | -0.027 | – | 0.012 | -0.149 | 0.04 | 0.017
11 | TGFBRAP1 (UniProt Q8WUH2) | -0.088 | -0.067 | -0.119 | 0.33 | -0.108 | -0.424 | -0.037 | 0.046 | 0.052 | -0.017 | -0.001 | 0.061 | 0.107 | -0.055 | 0.038 | 0.092 | 0.01 | -0.058 | 0.138 | -0.003
12 | TK1 (UniProt P04183) | 0.037 | 0.025 | 0.003 | -0.048 | -0.016 | 0.059 | -0.001 | -0.013 | 0.06 | -0.01 | 0.001 | -0.004 | 0.014 | 0.003 | -0.095 | 0.011 | 0.011 | -0.035 | 0.01 | -0.012
13 | THAP9 (UniProt Q9H5L6) | 0.07 | 0.002 | -0.105 | 0.178 | – | – | -0.025 | -0.035 | 0.027 | – | 0.017 | -0.065 | – | – | -0.463 | – | 0.121 | – | – | –
14 | STK38L (UniProt Q9Y2H1) | -0.084 | -0.048 | -0.181 | -0.577 | -0.035 | -0.148 | 0.385 | 0.051 | 0.013 | -0.023 | 0.165 | 0.056 | -0.074 | -0.038 | 0.079 | -0.016 | 0.064 | -0.044 | – | –
15 | TANGO6 (UniProt Q9C0B7) | -0.117 | -0.077 | 0.052 | 0.197 | -0.153 | -0.098 | -0.068 | 0 | 0.013 | 0.006 | -0.006 | 0.031 | -0.051 | – | -0.052 | 0.131 | 0.048 | 0.069 | 0.039 | 0.068
16 | SSBP4 (UniProt Q9BWG4) | 0.013 | 0.001 | -0.081 | -0.131 | – | 0.058 | 0.011 | 0.09 | 0.013 | 0.015 | -0.017 | 0.003 | – | – | -0.036 | -0.042 | 0.053 | 0.056 | -0.133 | 0.021
17 | SPR (UniProt P35270) | 0.063 | 0.04 | 0.344 | 0.017 | -0.038 | 0.035 | -0.008 | -0.053 | 0.01 | 0.083 | -0.003 | -0.043 | -0.069 | -0.019 | 0.009 | -0.004 | -0.076 | 0.103 | 0.063 | 0.019
